Compound activity as filed in PubChem.
The entries come from a sample that favours hits as a whole.
TbREL1 primary – TbREL1 inhibition, primary screen; P86926; TbREL1 RNA ligation, FRET fluorescence; inhibition, % at 9.66 µM; hit rate 0.49% among 89,000; AID 1117264;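 active means inhibition above the mean inhibition across all screened compounds plus 3 SD, cut at about 11% in these data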;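 further: 0% = plate median of test wells and 100% = NSC42067 control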
Target sequence (P86926 whole entry, looked up): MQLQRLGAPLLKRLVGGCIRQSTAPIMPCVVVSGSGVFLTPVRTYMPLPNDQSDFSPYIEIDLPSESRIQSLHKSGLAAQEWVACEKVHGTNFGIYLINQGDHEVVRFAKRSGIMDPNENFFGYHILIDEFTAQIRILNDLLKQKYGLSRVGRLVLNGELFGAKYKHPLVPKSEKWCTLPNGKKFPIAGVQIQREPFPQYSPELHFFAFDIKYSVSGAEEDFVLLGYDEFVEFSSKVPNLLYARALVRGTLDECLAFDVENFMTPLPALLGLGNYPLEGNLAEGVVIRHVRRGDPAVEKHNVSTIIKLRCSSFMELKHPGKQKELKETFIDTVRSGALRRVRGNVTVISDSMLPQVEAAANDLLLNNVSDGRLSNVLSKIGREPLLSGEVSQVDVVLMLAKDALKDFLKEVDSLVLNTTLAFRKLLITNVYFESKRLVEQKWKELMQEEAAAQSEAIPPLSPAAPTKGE
* hit, by the source's call.

SMILES | TbREL1 primary
CCOC(=O)C1(Cc2ccccc2)CCN(Cc2cccc(C#N)c2)CC1 | -3.6
Cc1ccc2nc3sc(C(=O)N4CCN(C)CC4)cc3cc2c1 | -5.5
CCCCC(=O)OCC(=O)Nc1ccc(OC(F)F)cc1 | -1.2
Cc1ccc2nc(N(CCCN(C)C)C(=O)c3ccc4c(c3)CCCC4)sc2c1 | 2.2
Cc1cccc(C)c1NC(=O)C(CCc1ccccc1)N1CCN(CCN(C)C)CC1 (stereo not given) | 0.4
CN(C)CCNc1ncnc2ccccc12 | 1.2
CCOC(=O)C1=C(C)N(C)C(=O)NC1c1cccc([N+](=O)[O-])c1 (stereo not given) | -0.7
COC(=O)C1=C(C)N(CC(C)C)C(=S)NC1c1cccc(F)c1 (stereo not given) | -5.1
COc1ccc(CN2CCC(CNC(=O)NC3CCCC3)CC2)cc1 | 4.4
COC(=O)[C@H]1C[C@@]2(CC=C(C)C)c3ccccc3N(C(=O)OC(C)(C)C)[C@H]2N1C(=O)OC(C)(C)C | -2.7
COc1ccc(Br)cc1CNc1ccc(O)cc1 | 23.8*
O=C(Nc1ccc(F)cc1)OCc1cn(Cc2ccc(Cl)cc2)nn1 | -1.8
C[C@H]1C2CC(OC(=O)Nc3ccc(F)cc3)C(C2)[C@H]2CCCCN21 (stereo not given in full) | 1.2
CCC[C@H]1[C@@H](O)CC[C@@]23CCCN2C(=O)CCC[C@@H]13 | -1.9
Cn1c(=O)cc(OCCCC(=O)Nc2cc(-c3ccncc3)ccn2)c2ccccc21 | -0.1
COCC(=O)N1CCC(C(=O)NCC2COc3ccccc3O2)CC1 (stereo not given) | 0.0
Cc1ccc2nsnc2c1NC(=O)Cc1ccc(Cl)cc1 | -1.0
C(=C\c1ccccc1)/CSc1nnc(Cc2cccs2)n1-c1ccccc1 | 0.6
Cc1ccc(CNCCC2=CCCCC2)cc1 | 11.1*
CCOc1cc(/C=N/Nc2nc(N3CCCC3)nc(N3CCCC3)n2)ccc1O | -5.7
Cc1ccc(CNc2ccc3nnc(-c4ccccc4)n3n2)cc1 | 11.1*
O=[N+]([O-])c1ccc(N2CCCC2)cc1NC1CC1 | 0.1
Cc1occc1C(=O)N/N=C/C(Br)=C/c1ccccc1 | 11.0*
CCN(CC)C(=O)c1oc(=O)c2ccccc2c1-c1ccc(C)cc1 | -1.2
O=C(NCCNC(=O)c1ccccn1)c1ccc(Cl)cc1 | 2.9
SMILES | TbREL1 primary
CC(=O)c1cc(-c2ccccc2)n(CC(=O)NCc2ccccc2Cl)c1C | -2.8
Cc1ccc(-n2c(SCC(=O)Nc3ccccc3-c3ccccc3)nnc2-c2cccnc2)cc1 | 0.5
C[C@H]1[C@@H](O)CC[C@@]23CCCN2C(=O)CCC[C@@H]13 | -3.5
COc1ccc(-c2noc(CCC(=O)O)n2)cc1 | 1.2
O=C(/C=C/c1cccc([N+](=O)[O-])c1)Nc1cc(C(=O)O)cc(C(=O)O)c1 | 1.6
CCOc1ccccc1-c1nc(C(N)=O)c2[nH]c(=O)n(-c3ccc(F)cc3)c2n1 | 0.1
Cc1ccc(C(=O)C2CCN(CC(=O)N3CCCC3)CC2)cc1 | -0.5
C=CCN=C1NC(c2ccc(C(F)(F)F)cc2)C(C(=O)OC)=C(C)N1Cc1ccccc1C(F)(F)F (stereo not given) | 9.7
CCN1C(=NCc2ccc(OC)cc2)N[C@@H](c2ccccc2)[C@H](C(=O)OC)[C@H]1C | -1.7
C[C@H]1[C@@H](NC(=O)c2cccc(C(F)(F)F)c2)CC[C@@]23CCCN2C(=O)CCC[C@@H]13 | -3.4
COc1ccc(Cn2c(C)nc3c(c2=O)c2nc4ccccc4nc2n3Cc2ccco2)cc1 | 11.1*
COC(=O)C1=C(C)N(Cc2ccc(F)cc2)C(=S)NC1c1ccccc1 (stereo not given) | -8.3
C#CCOCCOCCOCCNc1nc(N2CCOCC2)nc(N2CCN(C(=O)CCCCCCCCCCNC(=O)[C@@H]([C@H](C)CC)n3cc(CCCCCN)nn3)CC2)n1 | 13.5*
CCC[C@H]1[C@@H](NC(=O)c2cccc(Cl)c2)CC[C@@]23CCCN2C(=O)CCC[C@@H]13 | -3.6
CC(C)(C)c1ccc(C(=O)Nc2cc(Cl)ccc2C(=O)O)cc1 | -1.6
COc1ccc(-c2c[n+](CC(=O)OC3CC(C)CCC3C(C)C)c3n2CCC3)cc1 (stereo not given) | 14.9*
Cc1ccccc1OCC(O)CNC1CCC(NCC(O)COc2ccccc2C)CC1 (stereo not given) | 17.0*
Cc1ccc(S(=O)(=O)N2CCCC2C(=O)N2CCc3ccccc3C2)cc1C (stereo not given) | -0.1
CC(C)Oc1ccc(Oc2ccc(C#C[C@H](C)N3C(=O)c4ccccc4C3=O)cc2)cn1 | -3.8
CCCCCCCCN1C(=O)[C@@H](CC(=O)NCCCC)C[C@@]2(C(=O)OC)C1=C[C@H](COCc1ccccc1)O[C@@H]2C | -0.9
COCCN=C1N[C@@H](c2ccc(Br)cc2)C(C(=O)OC)=C(C)N1Cc1ccccc1 | 4.6
COc1c(C(C)(C)C)cc(S(=O)(=O)N2c3ccccc3C[C@H]2C)cc1C(C)(C)C | -1.4
O=C(Nc1ccccn1)c1cc2cc([N+](=O)[O-])ccc2s1 | 1.2
CO[C@H]([C@H](C)/C=C/N(C)C=O)[C@@H](C)C(=O)CC[C@H](C)[C@H](O)[C@H](C)[C@H]1OC(=O)/C=C/C(C)=C/C[C@H](O)C[C@@H]2C=CC[C@@H](C[C@H](OC)[C@@H](C)[C@@H](OC)C[C@@H](OC)[C@@H]1C)O2 | -4.8
Nc1ccc2c(c1)nnn2-c1ccccc1 | -0.8
SMILES | TbREL1 primary
O=C(NCCc1nnc2ccc(NCc3ccc(Cl)cc3)nn12)c1ccccc1 | -0.2
CCCCc1ccc2nc(NC(=O)c3cccs3)sc2c1 | 4.5
NS(=O)(=O)c1cccc(NC(=O)CCc2ccc(S(=O)(=O)N3CCOCC3)cc2)c1 | 4.2
Cc1ccc(C)c(NC(=O)CN2C(=O)CCSc3ccccc32)c1 | 5.3
COC(=O)CSc1nnc(-c2ccc(NS(=O)(=O)c3ccc(Cl)s3)cc2)o1 | -2.0
COc1ccc(/C=C2/CN(Cc3ccc(OC)cc3OC)C3=NC(c4ccc5ccccc5c4)CC(=O)N32)cc1 (stereo not given) | 10.8
CCCCCCCCCn1cc(C(C)=O)c(=O)[nH]c1=O | 18.5*
C/C(=N\NC(=O)Cc1cc(=O)[nH][nH]1)c1ccc([N+](=O)[O-])cc1 | -4.4
CCC[C@H]1[C@@H](NC(=O)c2ccc(OC)cc2)CC[C@@]23CCCN2C(=O)CCC[C@@H]13 | -3.9
COc1ccccc1C(=O)NCC(=O)NNC(=O)c1cccs1 | 1.2
Cc1ccc(OCc2nnc(SCC(=O)c3ccc4ccccc4c3)n2-c2ccc(Cl)cc2)cc1 | -3.0
O=c1c(OC2OC(CO)C(O)C(O)C2O)c(-c2ccc(O)c(O)c2)oc2cc(O)cc(O)c12 (stereo not given) | 91.6*
Cc1cc(C)nc(SCC(=O)Nc2nccs2)n1 | 0.2
Oc1ccc(C[C@@H]2CNCCN2CCc2cccc3ccccc23)cc1 | 2.9
O=C1CC(=O)N(Cc2ccco2)C(=O)N1 | 69.5*
CN(C)S(=O)(=O)c1ccc2nc(COCc3nc4ccc(S(=O)(=O)N(C)C)cc4[nH]3)[nH]c2c1 | 8.2
Nc1nc(Nc2cccc(Cl)c2)nc(NCCO)c1[N+](=O)[O-] | 5.5
Cc1ccc(C)c(NC(=O)CN(C)C(=O)c2ccc(Cl)nc2)c1 | 11.1*
O=S(=O)(c1cccs1)N1CCN(c2ccc(F)cc2)CC1 | -0.1
